Measured values published in PubChem BioAssay AID1850 (Southern Research Specialized Biocontainment Screening …, 2009).
About 1,000 (0.32%) of roughly 310,000 compounds were called active. Not all results are given here. Measured potencies and affinities stand elsewhere. A number with no mark means an inactive call. No rule for the calls is given here.

Test: PhoP regulon inhibitors, Salmonella typhi PhoP promoter GFP reporter, confirmatory (AID 1850);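 also: 0% = induced wells with vehicle and 100% = uninduced wells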
Conditions: fluorescence, 4 h, at 50 µM, hits give high values

| Structure (SMILES) | inhibition |
| --- | --- |
| C#CCOCCOCCOCCNc1nc(N2CCN(C(=O)CCCCCCCCCCNC(=O)[C@@H](CCSC)n3cc(CCO)nn3)CC2)nc(N2CCN(C(=O)CCCCCCCCCCNC(=O)[C@H](CO)n3cc(CCCCCN)nn3)CC2)n1 | 14.1% |
| C#CCOCCOCCOCCNc1nc(N2CCN(C(=O)CCCCCCCCCCNC(=O)[C@@H](CCSC)n3cc(CCO)nn3)CC2)nc(N2CCN(C(=O)CCCCCCCCCCNC(=O)[C@H](CCSC)n3cc(CCO)nn3)CC2)n1 | 2.16% |
| CC(=O)Oc1ccc(C(=O)Nc2cc(C)on2)cc1 | 3.46% |
| Nc1cccc(C(=O)N/N=C/c2ccsc2)c1 | -10.7% |
| N=C(N)N=Nc1c(O)[nH]c2ccc(Br)cc12 | -13.7% |
| Oc1[nH]c2ccc(Br)cc2c1N=NC(=S)Nc1ccc(F)cc1 | 14.4% |
| O=C(N=Nc1c(O)[nH]c2ccccc12)c1ccc(CN2CCOCC2)cc1 | 8.21% |
| NC(=S)N=Nc1c(O)[nH]c2ccccc12 | -2.48% |
| COc1ccc(C(=O)C(Cc2cc(C(C)=O)ccc2OC)N2CCCC2)cc1 (stereo not given) | -6.51% |
| O=C(Nc1cccc(S(=O)(=O)N2CCOCC2)c1)c1cnccn1 | -6.33% |
| Cn1c(-c2ccc(F)cc2)cnc1NCc1cccc([N+](=O)[O-])c1 | 9.25% |
| Fc1ccc(Nc2nc(N3CCOCC3)nc(N3CCOCC3)n2)cc1 | 4.25% |
| COc1ccc(N2CCN(c3nc(Cl)nc(Nc4ccc(F)cc4)n3)CC2)cc1 | -8.76% |
| CCCOc1cc2c(C#N)c(N3CCCC3)nc(N)c2c(N)n1 | 1.34% |
| N#Cc1c(N)c(C#N)c(-c2ccc3c(c2)OCO3)c2c1CCCC2 | -3.29% |
| Nc1ncc(-c2ccc([N+](=O)[O-])cc2)cn1 | 4.2% |
| O=[N+]([O-])c1ccc(-c2cnc[nH]2)cc1 | 1.02% |
| Nc1c(-c2ccc(Cl)cc2)cnc2ncnn12 | 8.81% |
| Nc1ncncc1-c1ccc2ccccc2c1 | -7.33% |
| COc1ccc2cc(C(=O)C3CCCN(C(=O)c4cnccn4)C3)ccc2c1 (stereo not given) | 8.69% |
| CCc1ccccc1NC1=NCC(=O)N1C1CCCC1 | 0.33% |
| COc1ccc(Nc2nc(C)cc(C)c2C#N)c(OC)c1 | -0.58% |
| COc1ccccc1CNC(=O)C1CCCN(S(C)(=O)=O)C1 (stereo not given) | -3.93% |

| Structure (SMILES) | inhibition |
| --- | --- |
| CCOC(=O)c1ccc(NC(=S)NCc2ccccc2)cc1 | 4.39% |
| Cc1ccc(S(=O)(=O)N2CCN(S(=O)(=O)c3cccs3)CC2)cc1 | -0.13% |
| CCOc1ccc(NC(=O)CSc2nnc(-c3ccncc3)n2CC2CCCO2)cc1 (stereo not given) | -0.03% |
| CCNC(=O)NCCNC(=O)c1cc(OCC(F)(F)F)ccc1OCC(F)(F)F | 1.77% |
| O=C(c1ccc(-n2cncn2)c([N+](=O)[O-])c1)N1CCN(S(=O)(=O)c2ccc(F)c(F)c2)CC1 | 9.27% |
| COc1ccc(C(=O)NNC(=S)NC(=O)c2ccco2)cc1 | 5.07% |
| CCC(=O)NC(=S)NNC(=O)c1ccc(OC)cc1 | 18.2% |
| CCCOc1ccc(C(=O)NNC(=S)NC(=O)c2ccccc2)cc1 | 2.22% |
| CCCOc1ccc(C(=O)NNC(=S)NC(=O)c2cccs2)cc1 | 19.7% |
| CCCCC(=O)NC(=S)NNC(=O)c1ccc(OC)cc1 | -8.34% |
| O=C(NNC(=S)NC(=O)c1ccc(Br)cc1)c1ccc([N+](=O)[O-])cc1 | 0.22% |
| Cc1ccc(C(=O)NNC(=S)NC(=O)c2ccco2)cc1 | -11.8% |
| C=C(C)CNC(=S)NNC(=O)c1ccc(Br)cc1 | -8.67% |
| O=C(Nc1nc(-c2ccccc2Cl)cs1)c1cccnc1 | 3.73% |
| CC(C)(C)c1cc(OC(=O)c2ccccc2F)ccc1O | -1% |
| CC(=O)NC(=S)Nc1cc(C(F)(F)F)ccc1N1CCOCC1 | -8.24% |
| CCC1(C)SC(NC(C)=O)=NN1C(C)=O (stereo not given) | -7.92% |
| Cc1cc(=O)[nH]c(N/N=C/c2cccc(Br)c2)n1 | 5.33% |
| Cc1onc(-c2ccccc2)c1C(=O)OCC(=O)N(CC(C)C)c1c(N)n(Cc2ccccc2)c(=O)[nH]c1=O | 0.02% |
| Cc1ccsc1C1CC(=O)Nc2ccccc2S1 (stereo not given) | 3.75% |
| CCN(CC(=O)NCc1ccc(Cl)cc1)C(=O)CCc1ccccc1 | 8.65% |
| c1ccc(CN2CCN(C(c3ccccc3)c3nnnn3Cc3ccccc3)CC2)cc1 (stereo not given) | -8.11% |
